This passage reports binding signal results from PMC12864922, “TDP-43 directly inhibits mRNA accumulation in neurites through modulation of mRNA stability”.

B1: ENSMUSG00000061578.1475|Ksr2 (ssRNA)
RNA: GGGAGUUCUACAGUCCGACGAUCGCUUCGAUAUCCGCAUGCUAUGGAUGGAUGGAUGGAUUGAUUUGUGAAUGAAUGGAUGAAUGGAUGGGUAGGUGGGUGGAUGCAUAGGCAAGUAGAUGAAUGAAUAUGUGGGUAGAAGGGUGAGUGGGUGGAUGAAUGGAUGGAUAGGUUGGUAGGUUAAUGUAUUCGUGGAUGGGUGAAUGGAUGGAUGGAUAGAUAGAUGGGAAGGUGGAUGGACAGAUGGAUGGAUGGAUAGAUAGAUGGACAGGUGGUUGGUGGAUAAAUGAGUGAAUGAUUAUGUCUCUUGCGGUCGCACUAGUGUGGAAUUCUCGGGUGUCAAGG
B2: ENSMUSG00000061578.1460|Ksr2 (ssRNA)
RNA: GGGAGUUCUACAGUCCGACGAUCGCUUCGAUAUCCGCAUGCUAGAUGGAUGAAUGGAUGGGUAGGUGGGUAGAUAGGUAUAUGAAUGAAUGGAUGAAUGGAUGGGUGAAUGGAUGGAUAGGUAUGUGAAUAAAUGGAUGGAUGGAUGGAUUGAUUUGUGAAUGAAUGGAUGAAUGGAUGGGUAGGUGGGUGGAUGCAUAGGCAAGUAGAUGAAUGAAUAUGUGGGUAGAAGGGUGAGUGGGUGGAUGAAUGGAUGGAUAGGUUGGUAGGUUAAUGUAUUCGUGGAUGGGUGAAUGGAUGGAUGCUCUUGCGGUCGCACUAGUGUGGAAUUCUCGGGUGUCAAGG
B3: ENSMUSG00000061578.1471|Ksr2 (ssRNA)
RNA: GGGAGUUCUACAGUCCGACGAUCGCUUCGAUAUCCGCAUGCUAUGGAUGGAUAGGUAUGUGAAUAAAUGGAUGGAUGGAUGGAUUGAUUUGUGAAUGAAUGGAUGAAUGGAUGGGUAGGUGGGUGGAUGCAUAGGCAAGUAGAUGAAUGAAUAUGUGGGUAGAAGGGUGAGUGGGUGGAUGAAUGGAUGGAUAGGUUGGUAGGUUAAUGUAUUCGUGGAUGGGUGAAUGGAUGGAUGGAUAGAUAGAUGGGAAGGUGGAUGGACAGAUGGAUGGAUGGAUAGAUAGAUGGACAGGUGGUUGGUCUCUUGCGGUCGCACUAGUGUGGAAUUCUCGGGUGUCAAGG
B4: ENSMUSG00000061578.1477|Ksr2 (ssRNA)
RNA: GGGAGUUCUACAGUCCGACGAUCGCUUCGAUAUCCGCAUGCUAUGGAUUGAUUUGUGAAUGAAUGGAUGAAUGGAUGGGUAGGUGGGUGGAUGCAUAGGCAAGUAGAUGAAUGAAUAUGUGGGUAGAAGGGUGAGUGGGUGGAUGAAUGGAUGGAUAGGUUGGUAGGUUAAUGUAUUCGUGGAUGGGUGAAUGGAUGGAUGGAUAGAUAGAUGGGAAGGUGGAUGGACAGAUGGAUGGAUGGAUAGAUAGAUGGACAGGUGGUUGGUGGAUAAAUGAGUGAAUGAUUAUGUUGAUAGAUAUGUCUCUUGCGGUCGCACUAGUGUGGAAUUCUCGGGUGUCAAGG
B5: ENSMUSG00000061578.1468|Ksr2 (ssRNA)
RNA: GGGAGUUCUACAGUCCGACGAUCGCUUCGAUAUCCGCAUGCUAGAUGAAUGGAUGGGUGAAUGGAUGGAUAGGUAUGUGAAUAAAUGGAUGGAUGGAUGGAUUGAUUUGUGAAUGAAUGGAUGAAUGGAUGGGUAGGUGGGUGGAUGCAUAGGCAAGUAGAUGAAUGAAUAUGUGGGUAGAAGGGUGAGUGGGUGGAUGAAUGGAUGGAUAGGUUGGUAGGUUAAUGUAUUCGUGGAUGGGUGAAUGGAUGGAUGGAUAGAUAGAUGGGAAGGUGGAUGGACAGAUGGAUGGAUGGAUAGAUACUCUUGCGGUCGCACUAGUGUGGAAUUCUCGGGUGUCAAGG
B6: ENSMUSG00000061578.1470|Ksr2 (ssRNA)
RNA: GGGAGUUCUACAGUCCGACGAUCGCUUCGAUAUCCGCAUGCUAGGUGAAUGGAUGGAUAGGUAUGUGAAUAAAUGGAUGGAUGGAUGGAUUGAUUUGUGAAUGAAUGGAUGAAUGGAUGGGUAGGUGGGUGGAUGCAUAGGCAAGUAGAUGAAUGAAUAUGUGGGUAGAAGGGUGAGUGGGUGGAUGAAUGGAUGGAUAGGUUGGUAGGUUAAUGUAUUCGUGGAUGGGUGAAUGGAUGGAUGGAUAGAUAGAUGGGAAGGUGGAUGGACAGAUGGAUGGAUGGAUAGAUAGAUGGACAGGUGCUCUUGCGGUCGCACUAGUGUGGAAUUCUCGGGUGUCAAGG
B7: ENSMUSG00000061578.1458|Ksr2 (ssRNA)
RNA: GGGAGUUCUACAGUCCGACGAUCGCUUCGAUAUCCGCAUGCUAGAAUGAAUGGAUGAUGGAUGAAUGGAUGGGUAGGUGGGUAGAUAGGUAUAUGAAUGAAUGGAUGAAUGGAUGGGUGAAUGGAUGGAUAGGUAUGUGAAUAAAUGGAUGGAUGGAUGGAUUGAUUUGUGAAUGAAUGGAUGAAUGGAUGGGUAGGUGGGUGGAUGCAUAGGCAAGUAGAUGAAUGAAUAUGUGGGUAGAAGGGUGAGUGGGUGGAUGAAUGGAUGGAUAGGUUGGUAGGUUAAUGUAUUCGUGGAUGGGUGCUCUUGCGGUCGCACUAGUGUGGAAUUCUCGGGUGUCAAGG
B8: ENSMUSG00000061578.1467|Ksr2 (ssRNA)
RNA: GGGAGUUCUACAGUCCGACGAUCGCUUCGAUAUCCGCAUGCUAUGAAUGGAUGAAUGGAUGGGUGAAUGGAUGGAUAGGUAUGUGAAUAAAUGGAUGGAUGGAUGGAUUGAUUUGUGAAUGAAUGGAUGAAUGGAUGGGUAGGUGGGUGGAUGCAUAGGCAAGUAGAUGAAUGAAUAUGUGGGUAGAAGGGUGAGUGGGUGGAUGAAUGGAUGGAUAGGUUGGUAGGUUAAUGUAUUCGUGGAUGGGUGAAUGGAUGGAUGGAUAGAUAGAUGGGAAGGUGGAUGGACAGAUGGAUGGAUGGACUCUUGCGGUCGCACUAGUGUGGAAUUCUCGGGUGUCAAGG
B9: ENSMUSG00000061578.1462|Ksr2 (ssRNA)
RNA: GGGAGUUCUACAGUCCGACGAUCGCUUCGAUAUCCGCAUGCUAGAUGGGUAGGUGGGUAGAUAGGUAUAUGAAUGAAUGGAUGAAUGGAUGGGUGAAUGGAUGGAUAGGUAUGUGAAUAAAUGGAUGGAUGGAUGGAUUGAUUUGUGAAUGAAUGGAUGAAUGGAUGGGUAGGUGGGUGGAUGCAUAGGCAAGUAGAUGAAUGAAUAUGUGGGUAGAAGGGUGAGUGGGUGGAUGAAUGGAUGGAUAGGUUGGUAGGUUAAUGUAUUCGUGGAUGGGUGAAUGGAUGGAUGGAUAGAUAGAUGCUCUUGCGGUCGCACUAGUGUGGAAUUCUCGGGUGUCAAGG
B10: ENSMUSG00000061578.1472|Ksr2 (ssRNA)
RNA: GGGAGUUCUACAGUCCGACGAUCGCUUCGAUAUCCGCAUGCUAGAUAGGUAUGUGAAUAAAUGGAUGGAUGGAUGGAUUGAUUUGUGAAUGAAUGGAUGAAUGGAUGGGUAGGUGGGUGGAUGCAUAGGCAAGUAGAUGAAUGAAUAUGUGGGUAGAAGGGUGAGUGGGUGGAUGAAUGGAUGGAUAGGUUGGUAGGUUAAUGUAUUCGUGGAUGGGUGAAUGGAUGGAUGGAUAGAUAGAUGGGAAGGUGGAUGGACAGAUGGAUGGAUGGAUAGAUAGAUGGACAGGUGGUUGGUGGAUAACUCUUGCGGUCGCACUAGUGUGGAAUUCUCGGGUGUCAAGG

Whole data set: some 9,900 sequences, median “r (bound/input frequency ratio)” near 0.7, cut for the highest 2% near 6.5. Shown is part of a subset that was picked to be rich in the highest values.

Chain of TDP-43 (Q13148 whole entry): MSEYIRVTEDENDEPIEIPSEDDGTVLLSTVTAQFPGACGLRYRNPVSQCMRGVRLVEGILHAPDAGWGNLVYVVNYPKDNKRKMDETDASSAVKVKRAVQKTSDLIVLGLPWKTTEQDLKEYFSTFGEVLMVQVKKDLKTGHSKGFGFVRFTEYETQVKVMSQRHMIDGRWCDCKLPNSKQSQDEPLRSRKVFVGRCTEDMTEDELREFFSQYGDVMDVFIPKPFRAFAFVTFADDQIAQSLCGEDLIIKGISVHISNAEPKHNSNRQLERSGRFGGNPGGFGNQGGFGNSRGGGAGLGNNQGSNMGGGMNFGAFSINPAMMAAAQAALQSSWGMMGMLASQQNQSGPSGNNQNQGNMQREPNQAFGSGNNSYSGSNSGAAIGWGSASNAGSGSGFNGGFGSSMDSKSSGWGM

The target in this assay is TDP-43 (Homo sapiens, UniProt Q13148 1-414). As to the kind of experiment: RNA Bind-n-Seq with designed 260-mer pool; 25 mM Tris-HCl, 150 mM KCl, 3 mM MgCl2, BSA (printed 500 mg/mL), 20 units/mL SUPERase IN; pH not stated; 500 nM RNA pool, 1 h, 4 C; TDP-43 5, 50, 500 nM; high values mean tight binding. Particulars: protein: recombinant; tags: SBP (GST cleaved off with PreScission; pGEX-GST-SBP). An outline of the steps:
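Streptavidin beads captured recombinant SBP-tagged TDP-43 at 5, 50 or 500 nM, and the beads were incubated for 1 h at 4 °C with 500 nM of an in vitro-transcribed pool of 260-nt 3′ UTR oligos in 25 mM Tris-HCl, 150 mM KCl, 3 mM MgCl2, BSA and SUPERase IN. After washing, bound RNA was eluted with biotin, reverse transcribed, PCR-amplified and sequenced. Binding is reported as R, the mapped-read-normalized abundance of each oligo in the bound sample divided by its abundance in the input. Two independent protein batches served as duplicates.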
For B1, the binding signal is 8.8 R (bound/input frequency ratio).
Consider B2, for which the binding signal is 6.72 R (bound/input frequency ratio).
On to B3, for which the binding signal was 6.33 R (bound/input frequency ratio).
On to B4, for which the binding signal was 5.58 R (bound/input frequency ratio).
Consider B5, for which the binding signal was 14.4 R (bound/input frequency ratio).
With B6, the binding signal is 5.59 R (bound/input frequency ratio).
On to B7, for which the binding signal was 4.62 R (bound/input frequency ratio).
As to B8, the binding signal is 3.46 R (bound/input frequency ratio).
As to B9, the binding signal was 5.83 R (bound/input frequency ratio).
As to B10, the binding signal is 5.09 R (bound/input frequency ratio).
